# An excerpt weighted towards active compounds, which were near 7.4% of everything screened.
# Rab9 promoter act – qHTS Assay for Rab9 Promoter Activators; Huh7 Rab9 promoter-luciferase reporter, luminescence, 24 h; Potency, µM (series often up to 9.22 µM), for inactives: at the highest dose activation, negative = inhibition, hits mostly activators; actives 2.8% (n = 320,000); AID 485297, 2010; further: % of control where 0% means no effect; nearly all actives have a fitted effect of over 60% in size
#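 Luminescence from Amplite-detected luciferase (10 minutes, ambient) reports Rab9 promoter activation. Before that, stable Rab9-luciferase Huh7 cells (1500/well, reduced-serum OP-MEM I plus 10% FBS) were exposed to compound for 24 hours at 37C.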
# Luc counter – Counterscreen for Luciferase (Kinase-Glo TM) Inhibition; Luciferin 4-monooxygenase (Photuris pensylvanica), Q27757; Kinase-Glo luciferase, ATP luminescence, 8 min; Potency, µM (highest dose often 38.3 µM), for the others: top-dose activity change, negative = inhibition, usual class: inhibitors; actives 0.28% (n = 200,000); AID 1379, 2008; further: on the % scale 0 is the no-effect control and ±100 the full control effect; nearly all actives have a fitted effect of over 60% in size
#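 Substrate mix (final 50 mM imidazole pH 7.2, 50 mM KCl, 7 mM MgCl2, 10 uM ATP, 0.01% Tween 20, 0.05% BSA) plus pin-tool compound, then Kinase-Glo detection mix; 8 min ambient, luminescence read.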
# NPC1 promoter act – qHTS Assay for NPC1 Promoter Activators; Huh7 NPC1 promoter luciferase reporter, 24 h; Potency, µM (top dose mostly 9.22 µM), for inactives: top-dose activation, usual class: activators; actives 2.4% (n = 320,000); AID 485313, 2010; further: % of control where 0% means no effect; nearly all actives have a fitted effect of over 60% in size
#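 Huh7 cells stably carrying NPC1 promoter–luciferase, plated in Opti-MEM with 10% FBS for 2 h, were exposed to compound in DMSO for 24 h at 37 °C; luciferase reagent was added for 10 min and luminescence read.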
# ELG1 genotox – qHTS screen for small molecules that induce genotoxicity in human embryonic kidney (HEK293T) cells expressing luciferase-tagged ELG1 | actives 1.3% (n = 330,000) | AID 504466, 2011 | Potency, µM (top dose mostly 46 µM), inactives show at the highest dose activity change, positive = activation, hits mostly activators | HEK293T ELG1-luciferase reporter, luminescence, 16 h; further: % of control where 0% means no effect; nearly all actives have a fitted effect of over 60% in size
#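 Reporter readout depends on ELG1 protein level, which increases with genetic stress. After 16 hr compound exposure at 37 °C, luciferase activity was quantified using ONE-Glo.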
# SMN2 splice enh – qHTS Assay for Enhancers of SMN2 Splice Variant Expression; HEK293 SMN2-luciferase splicing reporter, luminescence, 30-36 h; Potency, µM (titrated, usually from 46.1 µM), inactives show at the top dose activity change, positive = activation, most hits filed as activators; actives 2.8% (n = 210,000); further: % of control where 0% means no effect; nearly all actives have a fitted effect of over 55% in size
#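 HEK293 cells carry an SMN2 […]–luciferase reporter in which exon 7 inclusion puts luciferase in frame. Cells were plated 10-12 h before compound addition, then incubated 30-36 h at 37C. ONE-Glo luminescence was read; sodium butyrate at 4.5 mM final served as control.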
# FLuc counter – qHTS profiling assay for firefly luciferase inhibitor/activator using purifed enzyme and Km concentrations of substrates (counterscreen for miR-21 project). actives 6.9% (n = 360,000). purified FLuc, Km substrates, luminescence inhibition. Potency, µM (series often up to 57.5 µM), without a hit: at the top dose activity change, negative = inhibition, actives largely listed as inhibitors. Luciferin 4-monooxygenase (Photinus pyralis), P08659;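 further: plate controls were vehicle for no effect and reference inhibitor for full effect; nearly all actives have a fitted effect of over 55% in size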
# Target sequence (P08659 whole entry, looked up): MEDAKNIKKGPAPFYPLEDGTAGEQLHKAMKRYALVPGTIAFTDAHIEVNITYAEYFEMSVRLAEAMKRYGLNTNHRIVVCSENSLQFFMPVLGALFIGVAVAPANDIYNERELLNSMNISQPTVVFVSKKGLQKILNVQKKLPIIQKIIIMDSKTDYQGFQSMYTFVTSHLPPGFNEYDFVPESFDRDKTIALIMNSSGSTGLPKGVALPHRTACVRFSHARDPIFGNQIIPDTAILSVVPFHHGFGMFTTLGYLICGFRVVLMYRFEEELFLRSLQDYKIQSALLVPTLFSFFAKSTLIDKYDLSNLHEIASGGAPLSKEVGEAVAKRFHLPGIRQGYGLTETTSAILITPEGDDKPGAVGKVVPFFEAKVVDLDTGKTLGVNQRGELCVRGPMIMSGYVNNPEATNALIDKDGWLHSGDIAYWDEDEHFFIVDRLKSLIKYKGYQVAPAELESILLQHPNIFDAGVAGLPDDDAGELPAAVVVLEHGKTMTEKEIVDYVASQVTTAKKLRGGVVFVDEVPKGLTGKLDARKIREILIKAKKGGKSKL
#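 Purified P. pyralis luciferase (10nM final) with 10uM D-luciferin and 10uM ATP (Km levels) in 50mM Tris acetate pH 7.5, 10mM Mg acetate, 0.01% Tween-20, 0.05% BSA; qHTS 6-point titration, ~60 µM downward; luminescence read.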
# An asterisk follows results filed as active; ? = inconclusive; / = no result given; [ ] = dose if it differs, or a comment. The call rests on the fitted dose curve; in most records, active means well fitted curve in the direction sought with a large enough effect; inconclusive means small, poorly fitted or top-dose-only effect, or another doubt; inactive means no such curve, though single readings can be large; an effect the other way counts as inactive or inconclusive. Potency means the concentration at half of the fitted maximal effect.
SMILES,Rab9 promoter act,Luc counter,NPC1 promoter act,ELG1 genotox,SMN2 splice enh,FLuc counter
Cc1ccc(/C(O)=C/c2nc3cc(C)ccc3oc2=O)cc1,-4%,/,-2%,1%,/,12µM*
COc1ccccc1C(=O)NC1(C(F)(F)F)C(=O)Nc2c1c(=O)[nH]c(=O)n2-c1ccc(F)cc1 (stereo unspecified),/,/,/,/,-6%,?
CC1N(C)c2cc(NC(=O)c3ccco3)ccc2C1(C)C (stereo unspecified),1µM*,-5%,3.2µM*,?,16µM*,9.5µM*
O=C(O)c1cc(-c2ccc(-c3ccc(F)cc3)o2)nc2ccccc12,0.89µM*,/,2.5µM*,?,/,0.13µM*
CO[C@]1(NC(=O)C(C(=O)O)c2ccc(O)cc2)C(=O)N2C(C(=O)O)=C(CSc3nnnn3C)COC21 (stereo partly specified),/,-6%,/,/,1%,/
CC(C)(C)c1nc(SCC(=O)Nc2nc3c(s2)CCCC3)c2ccccc2n1,17%,-3%,-3%,-6%,3.2µM*,2%
COc1cccc(-c2nc3ccc(C(=O)N4CCCC(O)C4)cc3o2)c1 (stereo unspecified),3.5µM*,/,4µM*,?,/,15µM*
O=C(COc1ccccc1)Nc1nc2c(s1)CCCC2,?,/,?,?,/,13µM*
CC[C@@]1([N+](=O)[O-])C[C@H]2C=C[C@@H]1C2,/,-3%[7.66 µM],/,/,-6%[9.22 µM],/
NC(=O)C1CC(=O)N(c2ccc(OCc3ccc(Cl)cc3)cc2)C1 (stereo unspecified),2.8µM*,-4%,2.8µM*,?,/,8.5µM*
C=C(C(C)=O)C(O)/C=C/c1ccco1 (stereo unspecified),/,-5%,/,/,5%,/
CCCN(CCC)c1cc(C)nc2nc(-c3ccc(C(C)(C)C)cc3)nn12,/,/,/,/,4%,-6%
NCCC[C@@H](CC(=O)N[C@@H]1CCCC[C@H]1C(=O)N[C@H](CC(=O)N[C@@H](CCC(=O)O)CC(=O)O)Cc1c[nH]c2ccccc12)NC(=O)C[C@H](Cc1c[nH]c2ccccc12)NC(=O)[C@@H]1CCCC[C@H]1N,/,2%,/,/,8%,/
COc1cccc(/C=N/NC(=O)CNC(=O)c2cccs2)c1O,-8%,/,1%,16%,/,21µM*
O=C(Cc1ccccc1[N+](=O)[O-])NCc1ccccc1Cl,2.8µM*,-9%,3.5µM*,?,?,7.6µM*
COC(=O)c1sc(NC(=O)COc2ccc(C)cc2)nc1C,11%,-2%,-1%,6%,6%,17µM*
O=S(=O)(Nc1nc2ccccc2nc1NCC1CCCO1)c1ccccc1 (stereo unspecified),-4%,/,-2%,1%,/,0%
CCN(CC)c1ccc(/C=N/NC(=O)c2ccccn2)cc1,0.71µM*,/,0.45µM*,?,/,2.4µM*
CCOc1ccc(C(=O)COC(=O)c2cccc(-n3cnnn3)c2)cc1,?,/,?,23%,/,2.7µM*
CSCc1nc2sc(C(=O)Nc3nc(C)cs3)c(C)c2c(=O)[nH]1,3.2µM*,-6%,?,16%,11µM*,?
Cc1ccc(C)c(N2CCN(C(=O)c3c(C)oc4nc(C)nc(N5CCOCC5)c34)CC2)c1,/,/,/,/,/,-5%
N/C(=N\OC(=O)c1cccc(Br)c1)c1ccc(Br)cc1,11%,-4%,24%,12%,-5%,?
Cc1cc(OCC(=O)Nc2cccc(S(=O)(=O)N3CCCCC3)c2)ccc1Cl,-2%,/,-2%,0%,/,6.7µM*
Cc1cccc(-c2ccc(C=Nc3c(C)n(C)n(-c4ccccc4)c3=O)o2)c1,9%,-2%,7%,0%,-8%,24µM*
CC1CCCN(c2csc3ccccc3c2=O)C1 (stereo unspecified),/,/,/,/,/,8.5µM*
SMILES,Rab9 promoter act,Luc counter,NPC1 promoter act,ELG1 genotox,SMN2 splice enh,FLuc counter
Clc1ccc(/C=C/c2nc3ccccc3[nH]2)c(Cl)c1,0.4µM*,7.1µM*,0.71µM*,?,0.56µM*,0.067µM*
O=C(Nc1ccc(Cl)cc1)N1CCC(c2ccccc2)C1 (stereo unspecified),1.1µM*,-1%,1.6µM*,?,13µM*,3.8µM*
COc1ccc2cc(C#N)c(N3CCOCC3)nc2c1,-4%,/,-4%,-7%,/,-8%
COc1cc(/C=C/c2nc(C#N)c(N3CCCCCC3)o2)cc(OC)c1OC,/,/,/,/,23%,?
Cc1ccc(-n2ncc(C(=O)NCc3ccco3)c2C2CCN(C(=O)OC(C)(C)C)CC2)c(C)c1,/,/,/,/,/,3%
O=C(CSc1nc2ccsc2c(=O)n1NC(=O)c1ccccc1)Nc1nccs1,25%,-1%,12%,7%,20µM*,-7%
O=Cc1cn(-c2ccccc2)nc1-c1ccc(F)cc1,5%,/,22%,-6%,/,12µM*
CCCCNc1nc2ccccc2[nH]1,-10%,-6%,2%,0%,23%,-17%
O=C1N=C(N2CCCCC2)S/C1=C\c1ccc(Cl)cc1,7%,/,11%,15%,/,-20%
O=C(/C=C/c1ccc([N+](=O)[O-])cc1)NCc1cccs1,0%,-2%,-3%,3%,-34%,?
NC[C@@H]1O[C@H](O[C@H]2[C@H](O)[C@H](O[C@@H]3O[C@H](CO)[C@@H](O)[C@H](N)[C@@H]3O)[C@@H](N)C[C@H]2N)[C@@H](O)[C@H](O)[C@@H]1O,/,2%[17.1 µM],/,/,-1%[20.6 µM],/
COC(=O)c1ccc(Nc2cc(C)nc3ccc(C)cc23)cc1,-17%,/,-29%,-4%,/,3%
Cc1nccn1CCCN1C(=O)CNC1=S,0%,-5%,-2%,2%,-3%,-2%
O=c1cc(-c2ccccc2)[nH]n1-c1nc2ccccc2s1,8%,1%,12%,8%,-1%,17µM*
O=C(NCC1CCCO1)c1cccc(Oc2ccccc2)c1 (stereo unspecified),?,/,21%,?,/,17µM*
Fc1ccccc1-c1nc(-c2cnccc2C(F)(F)F)no1,10%,/,1%,-11%,/,?
O=C(Nc1ccccc1C(=O)O)c1cccc(NC(=O)c2ccccc2Br)c1,-5%,/,0%,-3%,/,24µM*
COc1ccc2nc(NNC(=O)C3COc4ccccc4O3)sc2c1 (stereo unspecified),0%,-2%,0%,1%,-3%,-12%
CCOC(=O)c1sc(N2C(=O)c3oc4ccc(F)cc4c(=O)c3C2c2ccc(O)cc2)nc1C (stereo unspecified),/,/,/,/,3%,0%
Cc1cccc(C(=O)OCC(=O)c2ccc3c(c2)OCO3)c1O,1.4µM*,/,0.45µM*,2.6µM*,/,0.38µM*
COc1ccc2nc(NC(=O)c3ccco3)sc2c1,0.11µM*,/,0.32µM*,0.58µM*,/,0.54µM*
CN(Cc1nc(-c2cccc(Cl)c2)no1)C1CCOCC1,2µM*,3%,?,?,/,?
Cc1ccc(C(=O)CC2(O)C(=O)N(Cc3ccccc3)c3ccccc32)c(C)c1 (stereo unspecified),/,/,/,/,-21%,19µM*
O=C(Nc1nc2ccc(F)cc2s1)c1ccccn1,0.089µM*,11µM*,?,?,-54%,0.54µM*
